Compound activity from PubChem BioAssay.
An excerpt weighted towards active compounds, which were near 1.1% of everything screened.
GalR3 antagonist: human GalR3 antagonism; O60755; HEK293 GalR3-CNG cAMP membrane potential fluorescence; galR3 body fused to GalR1 C-terminus; inhibition, % at 3 µM; hit rate 0.44% among 360,000; AID 651719;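 active means inhibition above the screen-wide average plus 3 SD, cut at about 13% in these data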;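 further: forskolin and galanin both at EC90 stimulate the cells; cAMP rise reported by CNG channel membrane potential dye signal; 0% = forskolin plus galanin with DMSO and 100% = forskolin alone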
NCOA2 inhibitor: inhibits human steroid receptor coactivator 2; Q15596; HEK293 GAL4-SRC2 luciferase reporter, luminescence; inhibition, % at 9 µM; hit rate 0.17% among 370,000; AID 651957;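 active means inhibition above the mean inhibition of all tested compounds plus 3 SD, set per campaign, cut at about 52% in these data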;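 further: 0% = DMSO treated cells and 100% = cells given Gossypol at 36 µM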
SRC3 inh: inhibitors of human steroid receptor coactivator 3 (SRC3); HEK293 GAL4-SRC3 luciferase reporter, luminescence; AID 588352; inhibition, % at 3.6 µM; hit rate 0.17% among 360,000;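 active means inhibition above a per-campaign cutoff, the mean of all compounds plus 3 SD, cut at about 60% in these data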;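 further: 0% = DMSO-treated cells and 100% = gossypol-treated cells at 36 µM; higher means less SRC3-driven luciferase light from the GAL4 reporter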
COUP-TFII inh: inhibitors of human COUP-TFII (NR2F2). P24468. HEK293T NGFI-A luciferase reporter, luminescence. inhibition, % at 8.6 µM. hit rate 0.7% among 370,000;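 active means inhibition above a per-plate cutoff, mean inhibition of test wells between control levels plus 3 SD, cut at about 38% in these data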;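 further: cells cotransfected with COUP-TFII expression vector driving the NGFI-A reporter; 0% = median of COUP-TF2 test wells and 100% = reporter-only cells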
NR5A2 inv ag: inverse agonists of human LRH-1 (NR5A2); hit rate 0.13% among 360,000; inhibition, % at 3.6 µM; O00482; HEK293T StAR-luciferase reporter, LRH-1 transfected, 24 h;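 active means inhibition above the mean inhibition of all tested compounds plus 3 SD, cut at about 73% in these data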;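 further: 0% = DMSO wells and 100% = reporter-only cells lacking LRH-1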
NCOA1 inh: inhibitors of human steroid receptor coactivator 1 (SRC1); inhibition, % at 3.6 µM; hit rate 0.12% among 360,000; HEK293 GAL4-SRC1 luciferase reporter, luminescence;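 active means inhibition above the campaign mean plus 3 SD, with each screening campaign given its own cutoff, cut at about 60% in these data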;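 further: 0% = DMSO treated cells and 100% = gossypol at 36 µM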
GalR3 conf: confirmation of human galanin receptor 3 antagonists | inhibition, % at 3 µM | shares compounds with GalR3 antagonist | HEK293 GalR3 CNG cAMP biosensor, membrane potential fluorescence; galR3 fused to GalR1 carboxy tail; challenged with forskolin and galanin at EC90 | AID 652245 | hit rate 59% among 1,600;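 active means inhibition above the primary screen's cutoff, the mean inhibition of all screened compounds plus 3 SD, cut at about 13% in these data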;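 further: 0% = forskolin plus galanin and 100% = forskolin alone with DMSO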
CNG parental: parental cell agonism counter-screen for GalR3 antagonists | AID 652268 | hit rate 10% among 1,600 | activation, % at 3 µM | HEK293-CNG parental cells, cAMP membrane potential fluorescence; normalised: DMSO wells 0%, forskolin wells 100% | shares compounds with GalR3 antagonist; in the data active means activation above about 1.3%
* = called active by the depositor.

Results for C=C1C(=O)O[C@H]2[C@H]1[C@H](OC(=O)CC(=O)O[C@@H]1C[C@@H](C)[C@@H]3C=CC(=O)[C@@]3(C)[C@H]3OC(=O)C(=C)[C@H]13)C[C@@H](C)[C@H]1C=CC(=O)[C@]12C ?
GalR3 antagonist: 1.8; NCOA2 inhibitor: -16.3; SRC3 inh: -26.8; COUP-TFII inh: 20.6; NR5A2 inv ag: -23.2; NCOA1 inh: -10.2

How did CC(C)C[C@H]1N=C(c2ccccc2)c2ccccc2N(CC(=O)NC(C)(C)C)C1=O do in these assays?
NCOA2 inhibitor: 8.0; COUP-TFII inh: -11.2

Results for COc1ccc2nc(-c3ccc(CN4CCC(n5nnc6ccccc65)CC4)cc3)c(-c3ccccc3)nc2c1 ?
GalR3 antagonist: -8.1; NCOA2 inhibitor: 2.1; COUP-TFII inh: 18.5

Results for CC(NCC#Cc1ccccc1)C(O)c1ccccc1 (stereo unspecified) ?
GalR3 antagonist: 16.0*; NCOA2 inhibitor: -3.5; SRC3 inh: -43.7; COUP-TFII inh: -31.3; NR5A2 inv ag: 3.3; NCOA1 inh: -24.0; GalR3 conf: 35.4*; CNG parental: 0.9

How did O=C1CC(=O)N(c2ccccc2)C(=O)N1 do in these assays?
GalR3 antagonist: 3.2; NCOA2 inhibitor: -10.4; SRC3 inh: 4.8; COUP-TFII inh: 5.4; NR5A2 inv ag: 10.2; NCOA1 inh: 2.4

How did CCOC(=O)[C@]12Cc3cc(C)ccc3[C@H]1N(CCC(=O)OC)C(=O)c1ccccc12 do in these assays?
GalR3 antagonist: -6.2; NCOA2 inhibitor: -3.8; COUP-TFII inh: 23.4; NR5A2 inv ag: 7.5

What do the screens show for `Cc1ccc(C[n+]2c(-c3ccc(C)cc3)cc(-c3ccc(C)cc3)cc2-c2ccc(C)cc2)cc1`?
SRC3 inh: 82.6*; NR5A2 inv ag: 95.3*; NCOA1 inh: 68.4*

What do the screens show for `Cc1ccc(S(=O)(=O)N2Cc3cc(-c4cccc(F)c4)ccc3-n3nncc3C2)cc1`?
GalR3 antagonist: -1.0; NCOA2 inhibitor: 20.5; SRC3 inh: 6.1; COUP-TFII inh: -6.3; NR5A2 inv ag: -21.1; NCOA1 inh: 11.9

How did Cc1ccc(/C=C2\C(=O)NC(=O)N(CC3CCCO3)C2=O)s1 (stereo unspecified) do in these assays?
GalR3 antagonist: 15.7*; NCOA2 inhibitor: -19.9; SRC3 inh: 2.3; COUP-TFII inh: 9.0; NR5A2 inv ag: -15.2; NCOA1 inh: -10.8; GalR3 conf: 7.8; CNG parental: 0.0

How did O=[N+]([O-])c1ccc(N(CCO)CCO)c2c1no[n+]2[O-] do in these assays?
GalR3 antagonist: -4.0; NCOA2 inhibitor: 57.6*; SRC3 inh: 67.3*; COUP-TFII inh: -14.1; NR5A2 inv ag: 83.5*; NCOA1 inh: 55.0

What do the screens show for `CC(=O)OCC[N+](C)(C)C`?
GalR3 antagonist: 43.5*; NCOA2 inhibitor: 11.6; SRC3 inh: -0.6; COUP-TFII inh: -5.3; NR5A2 inv ag: -0.2; NCOA1 inh: -3.8; GalR3 conf: 70.2*; CNG parental: 0.7

What do the screens show for `CC(=O)C1=C(C)OC2=C(C(=O)CCC2)[C@@]12C(=O)N(C)c1ccccc12`?
GalR3 antagonist: -4.6; NCOA2 inhibitor: -0.5; COUP-TFII inh: -6.5

What do the screens show for `CCCNc1nc(OC)nc(N2CC3CC(C2)c2cccc(=O)n2C3)n1` (stereo unspecified)?
GalR3 antagonist: 11.3; NCOA2 inhibitor: 1.8; SRC3 inh: -5.0; COUP-TFII inh: 0.6; NR5A2 inv ag: 4.9; NCOA1 inh: -139.5

Results for CC(C)(C)NC(=O)C1CN=C(c2ccccc2)c2cc(Cl)ccc2N1C(=O)C1CCC1 (stereo unspecified) ?
NCOA2 inhibitor: 8.3; COUP-TFII inh: -1.3

What do the screens show for `CC(N=Cc1c(O)[nH]c(=O)[nH]c1=O)c1ccccc1` (stereo unspecified)?
GalR3 antagonist: -1.1; NCOA2 inhibitor: -2.7; SRC3 inh: 18.8; COUP-TFII inh: 0.4; NR5A2 inv ag: -16.4; NCOA1 inh: -10.0

Results for CC(=O)OC1CC[C@]2(C#N)[C@H]3CC[C@]4(C)[C@H](C5C=CC(=O)O5)CCC4(O)C3CCC2(O)C1 (stereo partly specified) ?
GalR3 antagonist: 26.3*; NCOA2 inhibitor: -31.4; SRC3 inh: 32.1; COUP-TFII inh: 13.0; NR5A2 inv ag: 19.9; NCOA1 inh: 4.5; GalR3 conf: 21.6*; CNG parental: 1.8*

How did COc1ccc(-[n+]2c(-c3ccccc3)cc(-c3ccc(C)cc3)cc2-c2ccccc2)cc1 do in these assays?
GalR3 antagonist: -12.3; NCOA2 inhibitor: 37.1; SRC3 inh: 78.5*; COUP-TFII inh: 76.9*; NR5A2 inv ag: 86.2*; NCOA1 inh: 66.1*

What do the screens show for `CC(=O)OC1CCC2(C)C(=CC(=O)C3C2CCC2(C)C(OC(C)=O)CCC32)C1` (stereo unspecified)?
GalR3 antagonist: -3.5; NCOA2 inhibitor: 11.9; SRC3 inh: 7.9; COUP-TFII inh: -11.9; NR5A2 inv ag: 18.9; NCOA1 inh: 8.7

What do the screens show for `Oc1ccc(C2=CCNCC2)cc1O`?
GalR3 antagonist: 73.5*; NCOA2 inhibitor: -25.6; SRC3 inh: -41.2; COUP-TFII inh: -28.9; NR5A2 inv ag: -0.1; NCOA1 inh: -3.1; GalR3 conf: 86.5*; CNG parental: -0.1

Results for CC12CC[C@H]3[C@@H](CCC4(O)C[C@H](O)CCC34/C=N/NC(=O)Cc3ccccc3)C1(O)CCC2C1=CC(=O)OC1 (stereo partly specified) ?
GalR3 antagonist: -2.7; NCOA2 inhibitor: 4.8; SRC3 inh: 9.7; COUP-TFII inh: -7.3; NR5A2 inv ag: 7.4; NCOA1 inh: 4.7

Results for COC(=O)C1C(c2ccc(F)cc2)CC2CCC1N2C (stereo unspecified) ?
GalR3 antagonist: -5.1; NCOA2 inhibitor: 4.2; COUP-TFII inh: 6.2

What do the screens show for `C[C@H]1CCC[C@H](O)CCCCCc2cc(O)cc(O)c2C(=O)O1`?
GalR3 antagonist: -3.7; NCOA2 inhibitor: 5.0; SRC3 inh: 22.5; COUP-TFII inh: 22.2; NR5A2 inv ag: -1.1; NCOA1 inh: 26.6

What do the screens show for `Cc1nc2c(=O)n(C)c(=O)nc-2n(C)n1`?
GalR3 antagonist: -5.3; NCOA2 inhibitor: 74.7*; SRC3 inh: 91.6*; COUP-TFII inh: 64.4*; NR5A2 inv ag: 94.8*; NCOA1 inh: 86.6*

How did O=C(Nc1ccc(OC(=O)N2CCCC2)cc1)N1CCOCC1 do in these assays?
GalR3 antagonist: -5.5; NCOA2 inhibitor: 14.2; SRC3 inh: 9.2; COUP-TFII inh: 4.8; NR5A2 inv ag: -7.8; NCOA1 inh: -14.0

How did CCCC[C@@H](C)C[C@@H](C)C(=O)N(C)[C@@H](CC(C)C)C(=O)N[C@H](C(=O)N(C)[C@H](C(=O)N1C[C@@H](O)C[C@H]1C(=O)N1C(=O)C=C[C@@H]1C)C(C)C)C(C)OC(C)=O (stereo partly specified) do in these assays?
SRC3 inh: 46.0; NR5A2 inv ag: 75.3*; NCOA1 inh: -99.3
